Test results as given in the supplement of paper PMC6805474.
Values without a mark were called inactive.

Key:
[1] = tested on: Schistosoma mansoni schistosomula (NMRI); assay: phenotypic severity score (0-4); higher = more antischistosomal effect, active = 2 or more; conditions: 10 µM
[2] = tested on: Schistosoma mansoni schistosomula (Liberian); assay: drug effect (1 - score/DMSO control score) (fraction); higher = more antischistosomal effect, active = 0.5 or more; extreme values may be limits of the assay; conditions: 10 µM
Summary of the method: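 Drug effect was calculated by comparing the mean score of the test wells with the mean score of the DMSO wells, and any negative value was set to zero. Duplicate wells of 50 Liberian-strain S. mansoni schistosomula, mechanically transformed from cercariae and pre-incubated at least 12 h, received 10 µM compound in Medium 199 with 5% FCS at 37 °C, 5% CO2, with 0.1% DMSO in the comparison wells. Visual scoring at 10× took place at 24, 48 and 72 h on a quarter-point scale from 3 (normal) to 0 (dead), and a plate counted only if its DMSO wells averaged at least 2.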
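For phenotypic severity score (0-4) in this document: visual microscopic scoring of shape, motility and density changes versus 0.5% DMSO solvent controls, one point per descriptor, degeneracy or death scored 4, mean of duplicate wells.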

SMILES | phenotypic severity score ([1]; 24 h) | phenotypic severity score ([1]; 48 h) | phenotypic severity score ([1]; 72 h) | drug effect ([2]; 24 h) | drug effect ([2]; 48 h) | drug effect ([2]; 72 h)
CC1CCCCN1C(=O)NCCc1coc(-c2ccc(F)cc2)n1 (stereo not given) | 1 | 0 | 0 | 0.0909 | 0.25 | 0.236
CCS(=O)(=O)N(Cc1ccco1)Cc1cc2ccc(C)cc2nc1O | 0 | 1 | 0 | 0.2 | 0.333 | 0.5 (active)
Nc1nccc2ccc(-c3ccc4nccn4c3)cc12 | 4 (active) | 4 (active) | 4 (active) | 0.568 (active) | 0.778 (active) | 0.75 (active)
O=C(c1cc2ccccc2o1)N1CCN(Cc2ccc3c(c2)OCO3)CC1 | 0 | 0 | 0 | 0.182 | 0.15 | 0.236
CC[C@@H]([C@H](C)O)n1ncn(-c2ccc(N3CCN(c4ccc(OC[C@@H]5CO[C@@](Cn6cncn6)(c6ccc(F)cc6F)C5)cc4)CC3)cc2)c1=O | 3 (active) | 4 (active) | 4 (active) | 0.2 | 0.243 | 0.556 (active)
Cc1cc(NCC(C)C)c2n[nH]c(-c3ccccc3)c2n1 | 0 | 0 | 0 | 0.105 | 0.111 | 0.0625
c1ccc(Oc2ccc(-c3cc(CN4CCOCC4)[nH]n3)cc2)cc1 | 0 | 0 | 0 | 0.0455 | 0.05 | 0.158
COc1ccc(OC(C)C(=O)Nc2ccc(Cl)cc2C)cc1 (stereo not given) | 0 | 0 | 0 | 0.182 | 0.35 | 0.345
Clc1cccc(C(c2ccc(CN3CCNCC3)cc2)n2ccnc2)c1 (stereo not given) | 1 | 1 | 4 (active) | 0.405 | 0.667 (active) | 0.875 (active)
O=C(Nc1nnc(-c2ccc(Cl)cc2)o1)c1cccc(C(F)(F)F)c1 | 0 | 4 (active) | 4 (active) | 0.0909 | 0.25 | 0.945 (active)
Nc1cccnc1Nc1ccc(Cl)cc1 | 0 | 0 | 0 | 0.15 | 0.278 | 0.375
Cc1cc(C)nc(-n2nc(C)cc2Nc2ccccc2)n1 | 2 (active) | 1 | 4 (active) | 0.0526 | 0.278 | 0.25
CNC(=O)c1nn(C)c2c1C(C)(C)Cc1cnc(Nc3ccc(N4CCN(C)CC4)cc3)nc1-2 | 3 (active) | 4 (active) | 4 (active) | 0.364 | 0.8 (active) | 0.891 (active)
CC(C)c1ncc(-c2ccncc2)c([C@H]2CC[C@H](CNC(=O)c3cccnc3)CC2)n1 | 0 | 0 | 0 | 0.05 | 0.0811 | 0.111
CC(C)n1ncc2c(C(=O)NCC(c3cccs3)N3CCOCC3)cc(-c3ccccc3)nc21 (stereo not given) | 2 (active) | 0 | 1 | 0.273 | 0.5 (active) | 0.4
CCOc1ccc2cc(-c3nn(CC4CCN(C)CC4)c4ncnc(N)c34)ccc2c1 | 0 | 0 | 0 | 0.1 | 0.167 | 0.389
CCN(CC)CCCN1CCN(C(=O)c2cccc(-c3noc(C(F)(F)F)n3)c2)CC1 | 0 | 0 | 1 | 0.2 | 0.111 | 0.25
CCCS(=O)(=O)N1CCC(CO)(Cc2ccccc2C(F)(F)F)CC1 | 2 (active) | 4 (active) | 4 (active) | 0.243 | 0.278 | 0.75 (active)
N#Cc1nc(-c2ccccc2)oc1S(=O)(=O)c1ccc(Cl)cc1 | 0 | 0 | 1 | 1 (active) | 1 (active) | 1 (active)
CN1CCCC1CCO[C@](C)(c1ccccc1)c1ccc(Cl)cc1 (stereo not given in full) | 2 (active) | 4 (active) | 4 (active) | 0.9 (active) | 1 (active) | 1 (active)
CCCCc1ccc(NC(=O)Nc2ccc(O[C@H]3CCCC[C@@H]3N(C)c3ccccc3)c(F)c2)cc1 | 0 | 0 | 0 | 0.111 | 0.312 | 0.875 (active)
CC(C)(C)OC(=O)N1CCN(c2nccc(-c3ccc(-c4ccc(Cl)cc4)s3)n2)CC1 | 0 | 0 | 0 | 0.182 | 0.15 | 0.182
Cc1nc(-c2ccccn2)nc(NCCc2ccc(S(C)(=O)=O)cc2)c1Cl | 0 | 4 (active) | 4 (active) | 0.135 | 0.167 | 0.5 (active)

SMILES | phenotypic severity score ([1]; 24 h) | phenotypic severity score ([1]; 48 h) | phenotypic severity score ([1]; 72 h) | drug effect ([2]; 24 h) | drug effect ([2]; 48 h) | drug effect ([2]; 72 h)
Cc1cc(C)n(-c2ccc(NC(=O)C3CCN(Cc4cnc(C)s4)CC3)cc2)n1 | 0 | 0 | 0 | 0.1 | 0.135 | 0.152
Nc1nc(N)c2c3c(sc2n1)CN(Cc1ccccc1)CC3 | 0 | 0 | 0 | 0.15 | 0.278 | 0.438
C[C@]1(O)C[C@@H](c2nc(-c3ccc4ccc(-c5ccccc5)nc4c3)c3c(N)nccn32)C1 | 0 | 0 | 0 | 0.05 | 0.027 | 0.111
CCOC(=O)c1c(NC(=O)c2c(F)c(F)c(F)c(F)c2F)sc(C(N)=O)c1C | 4 (active) | 4 (active) | 4 (active) | 1 (active) | 1 (active) | 1 (active)
CS(=O)(=O)Cc1nc2ccccc2oc1=O | 0 | 0 | 0 | 0.182 | 0.45 | 0.455
Cc1cnc(N2CCN[C@@H](Cc3ccccc3)C2)nc1Oc1ccc(-n2ccnc2)cc1 | 4 (active) | 4 (active) | 4 (active) | 0.3 | 0.556 (active) | 1 (active)
Nc1ncnc2c1ncn2[C@@H]1O[C@H](COS(=O)(=O)NC(=O)c2ccccc2O)[C@@H](O)[C@H]1O | 0 | 0 | 0 | 0.1 | 0.111 | 0.125
C[C@H](C(N)=O)N1CCCC[C@@H]1c1ccc(OCc2cccc(F)c2)cc1 | 0 | 0 | 0 | 0.2 | 0.444 | 0.5 (active)
CCC(NC(=O)c1ccccc1NC(=O)c1ccc(C)cc1)C(=O)OC (stereo not given) | 0 | 1 | 1 | 0.2 | 0.167 | 0.25
Cc1ccc(S(=O)(=O)Nc2ccc(CN3CCN(C(=O)c4cccc(C#N)c4)CC3)cc2)cc1 | 0 | 1 | 1 | 0.05 | 0.0556 | 0.0625
Cc1nn2c(=O)c3c([nH]c2c1-c1ccc(Cl)cc1)CCCC3 | 0 | 0 | 0 | 0.136 | 0.2 | 0.127
CCOC(=O)c1cc(-c2csc(Nc3c(C)cc(C)cc3C)n2)on1 | 1 | 1 | 0 | 0.182 | 0.3 | 0.291
O=C(NCc1ccco1)N1CCN(Cc2ccc(Cl)s2)CC1 | 0 | 0 | 0 | 0.136 | 0.3 | 0.345
COc1ccc(OC)c(NCc2ccc3nc(N)nc(N)c3c2Cl)c1 | 0 | 2 (active) | 0 | < 0 | 0.05 | 0.278
Cc1cc(OCC(=O)Nc2ccc(C(C)C)cc2)n(C)c(=O)c1C#N | 0 | 0 | 0 | 0.1 | 0.0556 | < 0
Cc1ccc2[nH]c(C3CCCNC3)c(-c3ccncc3)c2c1 (stereo not given) | 0 | 0 | 0 | < 0 | < 0 | 0.111
Cc1cnc(CCNC(=O)c2cc(-c3ccc(Cl)cc3)cs2)[nH]1 | 1 | 1 | 0 | 0.136 | 0.45 | 0.509 (active)
Clc1ccc(-n2cc(COc3ccnc4ccccc34)nn2)cc1 | 0 | 0 | 0 | 0.105 | 0.389 | 0.312
CN1CCN(S(=O)(=O)c2ccc(-c3ccc4c(Nc5ccc6nn[nH]c6c5)ccnc4c3)cc2)CC1 | 0 | 0 | 0 | 0.1 | 0.135 | 0.0909
COc1cc(C(F)(F)F)nc2ccc(C)c(N)c12 | 0 | 0 | 0 | 0.136 | 0.05 | 0.0526
COC(=O)c1c(NC(=O)c2cc3ccccc3oc2=O)sc2c1CCN(Cc1ccccc1)C2 | 0 | 3 (active) | 2 (active) | 0.4 | 0.222 | 0.556 (active)
CC[P](CC)(CC)=[Au][S][C@H]1O[C@@H](COC(C)=O)[C@H](OC(C)=O)[C@@H](OC(C)=O)[C@@H]1OC(C)=O | 4 (active) | 4 (active) | 4 (active) | 1 (active) | 1 (active) | 1 (active)
